# High-throughput results from PubChem.
# The list is not random: actives were taken first. Their share in the collection is about 12%.
# BAZ2B block – qHTS Assay for Inhibitors of BAZ2B; Bromodomain adjacent to zinc finger domain protein 2B (Homo sapiens), Q9UIF8; AlphaScreen BAZ2B-H3K14Ac peptide displacement; Potency, µM (series often up to 114 µM), usual class: inhibitors; AID 504333, 2011; 4.4% of 360,000 active; also: nearly all actives have a fitted effect of over 60% in size
#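 Inhibition is scored as reduced AlphaScreen emission. The BAZ2B/b-H3(5-23)K14Ac complex (50 nM each) in PBS pH 7.4, 0.01% Tween-20 meets compound (up to 110 uM) for 30 min at RT before bead addition.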
# JMJD2A Tudor inh – qHTS Assay for Inhibitors of JMJD2A-Tudor Domain; AlphaScreen JMJD2A-Tudor / H3K4me3 peptide binding; Potency, µM (series often up to 114 µM), usual class: inhibitors; 4.4% of 390,000 active; AID 504339, 2011; also: nearly all actives have a fitted effect of over 50% in size
# G9a block – qHTS Assay for Inhibitors of Histone Lysine Methyltransferase G9a; Histone-lysine N-methyltransferase EHMT2 (Homo sapiens), Q96KQ7; G9a H3K9 monomethylation, AlphaScreen, 2 h; Potency, µM (top dose mostly 102 µM), hits mostly inhibitors; 8.8% of 350,000 active; also: nearly all actives have a fitted effect of over 75% in size
#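 Enzyme 20 nM + cpd, 15 min RT; add b-H3K9 pep 500 nM / SAM 20 uM; 2 h RT; anti-H3K9me1 Ab 0.5 ug/mL + SA donor / anti-rabbit acceptor beads 20 ug/mL each, 10 min; AlphaScreen read.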
# PI5P4Ka inh – qHTS for Inhibitors of phosphatidylinositol 5-phosphate 4-kinase (PI5P4K) | Phosphatidylinositol 5-phosphate 4-kinase type-2 alpha (Homo sapiens), P48426 | PI5P4Kalpha enzyme, ADP-Glo luminescence, 60 min; stronger effect = lower value | max response, % | 1.2% of 330,000 active; active = max response of -50% or lower; inconclusive = between -30% and -50%; inactive = -30% or higher; also: value at the top dose of about 77 µM
#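 Quantitative HTS of the MLSMR library against PI5P4Kalpha with substrate. ATP added last at 5 microM final; room temperature, 60 minutes. Remaining ATP depleted, ADP converted and read as luminescence.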
# HP1b chromo inh – HTS for Inhibitors of HP1-beta Chromodomain Interactions with Methylated Histone Tails; Chromobox protein homolog 1 (Homo sapiens), P83916; AlphaScreen HP1-beta / biotin-H3K9me3 peptide binding; Potency, µM (top dose mostly 114 µM), usual class: inhibitors; 0.56% of 390,000 active; AID 540317, 2011; also: nearly all actives have a fitted effect of over 70% in size
#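 Compound inhibition of the preformed complex between 50 nM HP1-beta and 50 nM biotinylated H3K9me3 peptide was read by AlphaScreen. Buffer was PBS pH 7.4 with 0.01% Tween-20. Incubations ran 30 min at room temperature, with 10 ug/mL donor/acceptor beads.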
# PLK1 PBD block – qHTS for Inhibitors of PLK1-PDB (polo-like kinase 1 - polo-box domain): Primary Screen; Plk1 PBD binding of FITC phosphopeptide, fluorescence polarization; AID 720504, 2013; Potency, µM, most hits filed as inhibitors; Serine/threonine-protein kinase PLK1 (Homo sapiens), P53350; 2.8% of 360,000 active; also: series mostly up to about 57 µM; nearly all actives have a fitted effect of over 65% in size
# Target sequence (P53350 whole entry, looked up, the tested form may be a part): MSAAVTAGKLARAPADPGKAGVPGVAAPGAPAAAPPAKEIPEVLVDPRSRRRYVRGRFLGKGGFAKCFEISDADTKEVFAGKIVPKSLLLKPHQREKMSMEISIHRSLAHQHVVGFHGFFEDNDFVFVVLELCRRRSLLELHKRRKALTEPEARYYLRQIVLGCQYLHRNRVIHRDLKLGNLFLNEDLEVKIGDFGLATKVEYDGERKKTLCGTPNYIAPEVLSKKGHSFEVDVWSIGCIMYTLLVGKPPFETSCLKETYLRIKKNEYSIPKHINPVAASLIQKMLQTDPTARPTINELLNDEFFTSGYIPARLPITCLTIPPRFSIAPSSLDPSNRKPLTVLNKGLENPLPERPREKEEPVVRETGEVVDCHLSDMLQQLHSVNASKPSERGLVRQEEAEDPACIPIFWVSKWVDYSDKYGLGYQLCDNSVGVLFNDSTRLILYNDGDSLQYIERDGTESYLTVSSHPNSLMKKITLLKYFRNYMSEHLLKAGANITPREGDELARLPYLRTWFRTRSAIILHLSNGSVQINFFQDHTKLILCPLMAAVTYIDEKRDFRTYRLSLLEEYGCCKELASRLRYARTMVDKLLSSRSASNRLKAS
# A number is an active result; n = inactive; u = inconclusive; x = no result given; [ ] = dose if it differs, or a comment. Unless noted, calls follow the shape of the dose curve; as a rule, active = well fitted curve in the direction sought with a large enough effect; inconclusive = small, poorly fitted or top-dose-only effect, or another doubt; inactive = no such curve, though single readings can be large; an effect the other way counts as inactive or inconclusive.
SMILES,BAZ2B block,JMJD2A Tudor inh,G9a block,PI5P4Ka inh,HP1b chromo inh,PLK1 PBD block
O=c1c(-c2ccc(Cl)cc2)c(C(F)(F)F)oc2c(CN3CCCCC3)c(O)ccc12,n,n,n,x,n,x
O=C(CSc1ccc2c(c1)OCCO2)Nc1ncccc1O,u,50µM,n[0.501 µM],n,n,n
O=C(Cn1c(=O)n(Cc2nc(-c3ccccc3)no2)c(=O)c2ccccc21)Nc1cccc(Cl)c1,n,n,n,x,n,x
CC(C)(C)S(=O)N1Cc2cc(=O)n(Cc3ccccc3)c(CCO)c2[C@@H]1CCO (stereo partly specified),x,n,x,n,n,n
COc1cc(C2Oc3cc(C4Oc5cc(O)cc(O)c5C(=O)C4O)ccc3OC2CO)ccc1O (stereo unspecified),n,n,50µM,n,n,n
Cc1ccc(CN(C(=O)c2csnn2)C(C(=O)NC2CCCC2)c2cccnc2)cc1 (stereo unspecified),n,n,n,n,n,n
CCOC(=O)N1CCN(CC(=O)c2c[nH]c3ccc(F)cc23)CC1,n,x,50µM,x,x,x
COc1cc(-c2cc(C(=O)Nc3cc(S(=O)(=O)N4CCOCC4)ccc3O)c3ccccc3n2)cc(OC)c1OC,x,n,x,u,u,17µM
Oc1ccc(CN2CCN(Cc3ccccc3)CC2)c2cccnc12,n,40µM,n,n,u,u
c1ccc(OCc2nc(-c3ccncc3)no2)cc1,n,n,n,n,n,n
CCC(=O)Nc1ccc(C2=Nn3c(nnc3C(C)C)SC2)cc1,n,n,14µM,n,n,24µM
CCOc1cc2[nH]c(=S)n(Cc3ccc(C(=O)NCCCN4CCOCC4)cc3)c(=O)c2cc1OCC,n,n,25µM,n,n,n
CCOc1ccc(C(=S)NC2CCCCC2)cc1OC,n,u,13µM,x,u,9.5µM
Cc1cccc(C)c1NC(=O)Cn1cc(S(=O)(=O)Cc2ccc(F)cc2)c2ccccc21,u,u,n,x,n,x
Nc1nc(C23CC4CC(CC(Cl)(C4)C2)C3)cs1,70.8µM,n,n,n,n,n
Cc1cc(=O)oc2c(CN3CC(C)OC(C)C3)c(O)c(Cl)cc12 (stereo unspecified),u,79µM,u,u,u,u
O=C(CNC(=O)c1cccc(-n2cnnn2)c1)Nc1ccc(F)c(F)c1,n,89.1µM,u,n,n,n
NC(=NCc1ccco1)NC(=O)c1ccc(Cl)cc1,n,n,n,n,n,n
O=C(NC1CCCC1)C(c1cccnc1)N(C(=O)c1csnn1)c1ccccc1Cl (stereo unspecified),n,50µM,n,n,n,u
C=CCOc1ccc(/C(O)=C2/C(=O)C(=O)N(CCCN3CCOCC3)C2c2ccccc2)cc1 (stereo unspecified),x,u,x,u,n,3µM
CCOc1ccc(NS(=O)(=O)c2ccc(NC(=S)NC(=O)C(C)C)cc2)cc1,n,n[11.4 µM],n[2.33 µM],n,n,27µM
COc1ccc(/C=N\NC(=O)c2ccc(F)cc2)cc1COc1cc(F)ccc1[N+](=O)[O-],n,n,x,n,n,n
Cc1ccc(SCC(=O)NC(=O)c2ccccc2Br)c(C)c1,x,n,x,n,n,n
CN(C)CCCOc1ccc(C(C)(C)c2ccccc2)cc1,50µM,1.6µM,u,n,u,n
Cc1ccc(NC(=O)N2CCC(CN3CCCC3)CC2)c(C)c1,n,n,n,x,n,x
SMILES,BAZ2B block,JMJD2A Tudor inh,G9a block,PI5P4Ka inh,HP1b chromo inh,PLK1 PBD block
COc1ccccc1NC(=O)CCNS(=O)(=O)c1ccc2c(c1)CCN2C(C)=O,n,n,n,n,n,n
COc1ccc(CN2C(=O)CN(S(C)(=O)=O)CC2(C)C(=O)Nc2ccc3c(c2)OCCO3)cc1OC (stereo unspecified),x,x,x,n,x,n
Clc1ccc(OCCn2ccnc2)c(Cl)c1,50µM,3.5µM,u,x,u,n
Cc1ccc(C(=O)NNS(=O)(=O)c2ccccc2[N+](=O)[O-])cc1,n,u,u,n,n,27µM
CC1=NOC(=O)/C1=C\c1ccc(-c2ccc(Cl)cc2Cl)o1,u,u,8.9µM,u,n,0.42µM
COc1ccc(C2/C=C\CN(CC(C)C)C(Cc3ccccc3)C(=O)N2Cc2ccc(F)cc2)cc1 (stereo unspecified),x,n,x,x,n,x
O=S(=O)(Nc1ccc(N=Nc2ccc(O)c3ccccc23)cc1)c1ccccc1,40µM,25µM,u,n,40µM,n
Cc1ccc(NC(=O)CSCc2cc(=O)n3nc(C4CC4)sc3n2)cc1,n,32µM,n,n,n,24µM
Cc1ccc(C)c(NC(=O)C(Cc2ccccc2)N2Cc3ccccc3C2=O)c1 (stereo unspecified),n,n,n,x,n,x
COc1ccc(CNc2ccncc2)c(OC)c1OC,x,n,x,n,n,n
CC(=NNC(=S)N1CC2CCC(CC2)C1)c1cccc(C)n1,x,22.4µM,x,n,u,n
CCOC(=O)C1=C(COC(=O)CSc2ccc(C)cc2)NC(=O)NC1C (stereo unspecified),n,n,n[12.7 µM],n,n,n
CCc1nnc(NC(=O)c2csc3c2CCC(C)C3)s1 (stereo unspecified),n,x,n,x,x,x
COc1cccc2cc(-c3n[nH]c(=S)n3C)oc12,n,7.9µM,7.1µM,u,n,n
Cc1noc(NS(=O)(=O)c2ccc(NC(=O)CSc3nc4c(cc3C#N)CCCC4)cc2)c1C,n,n,25µM,n,n,u
CCN(CC)C(=O)CSC1=N/C(=C/c2ccco2)C(=O)N1c1ccc(OC)c(Cl)c1,u,n,25.1µM,n,n,n
Cc1ccc(NS(=O)(=O)c2cc3c(cc2Cl)NC(=O)CO3)cc1C,x,n,x,x,x,x
COc1ccc(NC(=O)c2ccc(C#N)cc2)cc1NS(=O)(=O)c1ccc(F)cc1,n,n,8.91µM,n,n,n
CCOC(=O)c1ccccc1NC(=O)CN(c1cc(C(F)(F)F)ccc1Cl)S(C)(=O)=O,n,n,n,x,n,x
COn1c(SC2CCCCC2)nc2ccccc2c1=O,n,n,22µM,x,n,n
O=C(CN1CCOCC1)N/N=C/c1ccco1,n,n,n,n,n,n
C/C(CC1CC(COCC(C)C)OC1=O)=N\Nc1nc(-c2ccccc2)cs1 (stereo unspecified),u,u,25µM,x,n,21µM
CCCCn1c(=O)[nH]c(=O)c2c1nc(-c1ccc(C(F)(F)F)cc1)n2C,n,n,n,n,n,n
NS(=O)(=O)c1ccc(NC(=O)/C=C/c2ccco2)cc1,n,n,45µM,-63,u,u
C/C(CCC(=O)O)=N/Nc1ccc([N+](=O)[O-])cc1[N+](=O)[O-],u,u,u,n,n,n
COc1cc(OC)cc(C(=O)NC(=S)NNC(=O)[C@H]2C[C@@H]2c2ccccc2)c1,n,u,20µM,n,n,u
COc1ccc(S(=O)(=O)Oc2c(OC)cc(C(=S)N3CCOCC3)cc2OC)cc1,n,n,22µM,n,n,27µM
